# Reference: PubChem BioAssay (EPA / NIEHS)
# Inconclusive results are not listed. A structure can be active in one record and inactive in another. Active and inactive are the calls of the source. Rule for the calls, unless noted: active = hit-call score of the fitted dose curve at least 0.9, where 1 is the maximum; inactive = score below 0.9.
# Key:
# TIMP1, TIMP1 (gene 7076) = assay: LTEA_HepaRG_TIMP1: Life Technologies and Expression Analysis (LTEA) Assay for TIMP1 using HepaRG (AID 2283534); conditions: mRNA level, 48 h; actives raise or lower the signal;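 for outcome: TaqMan qRT-PCR signal normalized to ACTB GAPDH and POLR2A housekeeping genes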
# In short: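 Differentiated HepaRG cells exposed 48 h in serum-free induction medium, duplicates, eight half-log concentrations from 100 uM in 0.5% DMSO. TIMP1 mRNA by qRT-PCR normalized to ACTB, GAPDH, POLR2A; bidirectional fitting against DMSO.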
# [1] = read-out: Tumor necrosis factor receptor 1 (TNFRSF1A), TNFRSF1A (gene 7132); assay: LTEA_HepaRG_TNFRSF1A: Life Technologies and Expression Analysis (LTEA) Assay for Tumor necrosis factor receptor 1 (TNFRSF1A) using HepaRG (AID 2283535); conditions: mRNA level, 48 h; actives raise or lower the signal
# In short: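 Differentiated HepaRG cells in serum-free induction medium, exposed 48 h in duplicate to 8 half-log concentrations up to 100 uM in 0.5% DMSO. TNFRSF1A mRNA by Fluidigm TaqMan qRT-PCR, normalized to ACTB, GAPDH, POLR2A; bidirectional fit.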
# [2] = read-out: Thyroid Hormone Responsive (THRSP), THRSP (gene 7069); assay: LTEA_HepaRG_THRSP: Life Technologies and Expression Analysis (LTEA) Assay for Thyroid Hormone Responsive (THRSP) using HepaRG (AID 2283536); conditions: mRNA level, 48 h; actives raise or lower the signal
# In short: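 Differentiated human HepaRG cells were exposed in duplicate for 48 h in serum-free induction medium to eight concentrations (top 100 uM, half-log steps, 0.5% DMSO). Expression was quantified by TaqMan qRT-PCR, normalized to ACTB, GAPDH and POLR2A, with bidirectional fitting against DMSO.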
# [3] = read-out: Cellular tumor antigen p53 (Homo sapiens) (UniProt P04637); assay: LTEA_HepaRG_TP53: Life Technologies and Expression Analysis (LTEA) Assay for Tumor Protein P53 (TP53) using HepaRG (AID 2283537); conditions: mRNA level, 48 h; actives raise or lower the signal
# In short: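 TP53 transcript measured by qRT-PCR, normalized to three housekeeping genes, after 48 h treatment of human HepaRG cultures with chemicals from 100 uM downward in half-log steps (0.5% DMSO vehicle, serum-free induction medium). Up- or down-regulation fitted against DMSO.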
# [4] = read-out: UDP glucuronosyltransferase (UGT1A1), UGT1A1 (gene 54658); assay: LTEA_HepaRG_UGT1A1: Life Technologies and Expression Analysis (LTEA) Assay for UDP glucuronosyltransferase (UGT1A1) using HepaRG (AID 2283538); conditions: mRNA level, 48 h; actives raise or lower the signal
# In short: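 Differentiated human HepaRG cells in serum-free induction medium were exposed in duplicate for 48 h to eight half-log concentrations up to 100 uM in 0.5% DMSO. UGT1A1 mRNA was quantified by TaqMan qRT-PCR, normalized to ACTB, GAPDH and POLR2A, and fitted bidirectionally against DMSO.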
# [5] = read-out: UDP glucuronosyltransferase (UGT1A6), UGT1A6 (gene 54578); assay: LTEA_HepaRG_UGT1A6: Life Technologies and Expression Analysis (LTEA) Assay for UDP glucuronosyltransferase (UGT1A6) using HepaRG (AID 2283539); conditions: mRNA level, 48 h; actives raise or lower the signal
# In short: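 Differentiated HepaRG cells, ~100,000/well, were exposed for 48 h in serum-free induction medium with 0.5% DMSO to 8-point half-log series topping at 100 uM, in duplicate. mRNA measured by Fluidigm TaqMan qRT-PCR, normalized to ACTB, GAPDH and POLR2A.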
# [6] = read-out: X-box binding protein 1 (XBP1), XBP1 (gene 7494); assay: LTEA_HepaRG_XBP1: Life Technologies and Expression Analysis (LTEA) Assay for X-box binding protein 1 (XBP1) using HepaRG (AID 2283540); conditions: mRNA level, 48 h; actives raise or lower the signal
# In short: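 Differentiated human HepaRG cells in serum-free induction medium exposed 48 h in duplicate to eight half-log concentrations up to 100 uM in 0.5% DMSO. XBP1 mRNA measured by Fluidigm TaqMan qRT-PCR, normalized to ACTB, GAPDH, POLR2A; bidirectional fitting against DMSO.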
# [7] = LTEA_HepaRG_LDH_cytotoxicity: Cytotoxicity Assessment in the Life Technologies and Expression Analysis (LTEA) Assay (AID 2283563; active = hit-call score of the fitted dose curve at least 0.9, where 1 is the maximum;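 for AC50: LDH activity released into spent culture medium as a marker of cell death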)
# In short: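 Differentiated HepaRG cells in serum-free induction medium, exposed 48 h in duplicate to 8 half-log concentrations up to 100 uM in 0.5% DMSO. Cytotoxicity from LDH measured in spent medium, fit relative to DMSO.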
# [8] = TOX21_p53_BLA_p2_viability: Viability Assessment in the Tox21 HCT-116 p53 Agonism Beta-lactamase Assay, Phase 2 (AID 2283591; active = hit-call score of the fitted dose curve at least 0.9, where 1 is the maximum;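 note: compound exposure lasted 16 h at 37 °C; actives lower the ATP signal meaning cytotoxicity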)
# In short: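 HCT-116 p53-bla cells (4000/well) rested 5 h at 37C, then received compounds in DMSO (217-fold dilution) for 16 h at 37C, 5% CO2. After the CCF4 read, CellTiter-Glo was added; ATP luminescence was read after 30 min at room temperature.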
# [9] = ATG_XTT_Cytotoxicity: Cytotoxicity Assessment in the Attagene TRANS-FACTORIAL HepG2 Assay (AID 2283584; active = hit-call score of the fitted dose curve at least 0.9, where 1 is the maximum)
# In short: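 HepG2 cells transiently transfected with GAL4-UAS multiple reporter units, dosed 24 h; cytotoxicity read by XTT as loss of signal versus DMSO baseline.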
# Cellular tumor antigen p53 (Homo sapiens), sequence (P04637 whole entry, looked up): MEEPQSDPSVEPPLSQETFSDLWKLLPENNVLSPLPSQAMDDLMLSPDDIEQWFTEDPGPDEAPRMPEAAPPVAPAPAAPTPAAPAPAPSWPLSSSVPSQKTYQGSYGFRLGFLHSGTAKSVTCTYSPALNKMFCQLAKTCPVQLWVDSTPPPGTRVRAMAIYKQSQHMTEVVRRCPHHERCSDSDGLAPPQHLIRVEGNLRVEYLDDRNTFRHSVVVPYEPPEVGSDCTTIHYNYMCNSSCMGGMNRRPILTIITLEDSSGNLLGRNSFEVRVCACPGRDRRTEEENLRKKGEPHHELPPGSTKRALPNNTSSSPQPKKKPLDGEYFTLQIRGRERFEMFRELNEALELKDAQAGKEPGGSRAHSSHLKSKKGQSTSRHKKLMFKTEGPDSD
smiles,measurement,setting,value
CC(C)=CC1C(C(=O)OCN2C(=O)C3=C(CCCC3)C2=O)C1(C)C (configuration not stated),outcome,"TIMP1, TIMP1 (gene 7076)",inactive
same,outcome,[1],inactive
same,outcome,[2],inactive
same,outcome,[3],inactive
same,outcome,[4],inactive
same,outcome,[5],inactive
same,outcome,[6],inactive
same,outcome,[7],inactive
same,outcome,[8],inactive
CC(C)N(C(=O)SCC(Cl)=C(Cl)Cl)C(C)C,outcome,"TIMP1, TIMP1 (gene 7076)",inactive
same,outcome,[1],inactive
same,outcome,[2],inactive
same,outcome,[3],inactive
same,outcome,[4],inactive
same,outcome,[5],inactive
same,outcome,[6],inactive
same,outcome,[7],inactive
same,outcome,[8],inactive
CC(C1CC1)C(O)(Cn1cncn1)c1ccc(Cl)cc1 (configuration not stated),outcome,"TIMP1, TIMP1 (gene 7076)",inactive
same,outcome,[1],inactive
same,AC50,[2],28.1 µM (active)
same,outcome,[3],inactive
same,outcome,[4],inactive
same,outcome,[5],inactive
same,outcome,[7],inactive
same,outcome,[8],inactive
Cc1ccn2nc(S(=O)(=O)Nc3c(F)cccc3F)nc2n1,outcome,"TIMP1, TIMP1 (gene 7076)",inactive
same,outcome,[1],inactive
same,outcome,[2],inactive
same,outcome,[4],inactive
same,outcome,[5],inactive
same,outcome,[6],inactive
same,outcome,[7],inactive
O=c1ccc(=O)[nH][nH]1,outcome,"TIMP1, TIMP1 (gene 7076)",inactive
same,outcome,[1],inactive
same,outcome,[2],inactive
same,outcome,[3],inactive
same,outcome,[4],inactive
same,outcome,[5],inactive
same,outcome,[6],inactive
same,outcome,[7],inactive
same,outcome,[8],inactive
CN(C)[C@@H]1C(=O)C(C(N)=O)=C(O)[C@@]2(O)C(=O)C3=C(O)c4c(O)cccc4[C@@](C)(O)[C@H]3[C@H](O)[C@@H]12,outcome,"TIMP1, TIMP1 (gene 7076)",inactive
same,outcome,[1],inactive
same,outcome,[2],inactive
same,outcome,[4],inactive
same,outcome,[5],inactive
same,outcome,[6],inactive
same,outcome,[7],inactive
same,outcome,[9],inactive
CCc1cccc(CC)c1N(COC)C(=O)CCl,outcome,"TIMP1, TIMP1 (gene 7076)",inactive
same,outcome,[1],inactive
same,outcome,[2],inactive
same,AC50,[4],66.5 µM (active)
same,outcome,[5],inactive
same,outcome,[6],inactive
same,outcome,[7],inactive
COP(=O)(NC(C)=O)SC (configuration not stated),outcome,"TIMP1, TIMP1 (gene 7076)",inactive
same,outcome,[2],inactive
same,outcome,[3],inactive
same,outcome,[4],inactive
same,outcome,[5],inactive
same,outcome,[6],inactive
same,outcome,[7],inactive
same,outcome,[8],inactive
Nc1nc(N)nc(NC2CC2)n1,outcome,"TIMP1, TIMP1 (gene 7076)",inactive
same,outcome,[1],inactive
same,outcome,[2],inactive
same,outcome,[3],inactive
same,outcome,[4],inactive
same,outcome,[5],inactive
same,outcome,[6],inactive
same,outcome,[7],inactive
same,outcome,[8],inactive
CCC(=NOC/C=C/Cl)C1=C(O)CC(C2CCOCC2)CC1=O (configuration not stated),outcome,"TIMP1, TIMP1 (gene 7076)",inactive
same,outcome,[1],inactive
same,outcome,[2],inactive
same,outcome,[3],inactive
same,outcome,[4],inactive
same,outcome,[5],inactive
same,outcome,[6],inactive
same,outcome,[7],inactive
same,outcome,[8],inactive
CCCCSP(=O)(SCCCC)SCCCC,outcome,"TIMP1, TIMP1 (gene 7076)",inactive
same,outcome,[1],inactive
same,outcome,[2],inactive
same,outcome,[3],inactive
same,outcome,[4],inactive
same,outcome,[5],inactive
same,outcome,[6],inactive
same,AC50,[7],63.5 µM (active)
same,outcome,[8],inactive
CCOP(=S)(OCC)Oc1ccc([N+](=O)[O-])cc1,outcome,"TIMP1, TIMP1 (gene 7076)",inactive
same,outcome,[1],inactive
same,outcome,[2],inactive
same,outcome,[3],inactive
same,AC50,[4],10.6 µM (active)
same,outcome,[5],inactive
same,outcome,[6],inactive
same,outcome,[7],inactive
same,outcome,[8],inactive
C[Si](Cn1cncn1)(c1ccc(F)cc1)c1ccc(F)cc1,outcome,"TIMP1, TIMP1 (gene 7076)",inactive
same,AC50,[1],50 µM (active)
same,AC50,[2],5.9 µM (active)
same,outcome,[3],inactive
same,AC50,[4],66.3 µM (active)
same,AC50,[5],50 µM (active)
same,AC50,[6],90 µM (active)
same,AC50,[7],33.4 µM (active)
same,AC50,[8],23.1 µM (active)
same,outcome,[8],inactive
C=C(C)[C@H]1Cc2c(ccc3c2O[C@@H]2COc4cc(OC)c(OC)cc4[C@@H]2C3=O)O1,AC50,"TIMP1, TIMP1 (gene 7076)",11.1 µM (active)
same,AC50,[1],50 µM (active)
same,AC50,[2],1.36 µM (active)
same,AC50,[4],23.7 µM (active)
same,AC50,[5],23.4 µM (active)
same,outcome,[6],inactive
same,AC50,[7],6.74 µM (active)
O=C(O)c1cc(Oc2ccc(C(F)(F)F)cc2Cl)ccc1[N+](=O)[O-],outcome,"TIMP1, TIMP1 (gene 7076)",inactive
same,outcome,[1],inactive
same,outcome,[2],inactive
same,AC50,[4],22.7 µM (active)
same,outcome,[5],inactive
same,outcome,[6],inactive
same,outcome,[7],inactive
CON=C(C(=O)OC)c1ccccc1CON=C(C)c1cccc(C(F)(F)F)c1,outcome,"TIMP1, TIMP1 (gene 7076)",inactive
same,outcome,[1],inactive
same,AC50,[2],50 µM (active)
same,outcome,[3],inactive
same,AC50,[4],6.06 µM (active)
same,outcome,[5],inactive
same,outcome,[6],inactive
same,outcome,[7],inactive
same,outcome,[8],inactive
COP(=O)(OC)C(O)C(Cl)(Cl)Cl (configuration not stated),AC50,"TIMP1, TIMP1 (gene 7076)",0.0702 µM (active)
same,AC50,[1],0.109 µM (active)
same,outcome,[2],inactive
same,outcome,[3],inactive
same,AC50,[4],0.0534 µM (active)
same,AC50,[5],0.103 µM (active)
same,outcome,[6],inactive
same,outcome,[7],inactive
same,outcome,[8],inactive
CCOC(=O)COc1cc(-c2nn(C)c(OC(F)F)c2Cl)c(F)cc1Cl,outcome,"TIMP1, TIMP1 (gene 7076)",inactive
same,outcome,[1],inactive
same,outcome,[2],inactive
same,outcome,[3],inactive
same,AC50,[4],50 µM (active)
same,outcome,[5],inactive
same,outcome,[6],inactive
same,outcome,[7],inactive
same,outcome,[8],inactive
